# Compounds with a hit are over-represented: about 1.6% of the library has one in this group of screens.
# p53ts 32C kill = p53ts cell cytotoxicity, permissive temperature; H1299-p53A138V at 32C, ATP luminescence viability, 24 h; Potency, µM (doses to about 46.1 µM), most hits filed as cytotoxic; actives 0.93% (n = 130,000); AID 924; further: nearly all actives have a fitted effect of over 55% in size
#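 H1299-p53 A138V cells (temperature-sensitive p53) exposed 24 h to up to 46 uM compound at 32C, where p53 is wild-type in conformation. Viability read as ATP luminescence and normalised to DMSO and 100 uM tamoxifen. AC50 fitted with the Hill equation.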
# Peg3 imprint = genomic imprint erasure induction; actives 0.02% (n = 110,000); Potency, µM (series often up to 60.7 µM), actives largely listed as activators; mouse ES Peg3-LacZ reporter, beta-gal luminescence, 40 h
#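 Imprint erasure is scored as LacZ activity from the silenced maternal Peg3 allele in feeder-free female ES cells cultured 40 h with LIF. Luminescence is normalized to in-plate negative controls and fitted to the Hill equation.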
# p53ts 39C tox = cytotoxicity in p53ts cells at nonpermissive temperature; Potency, µM (titrated, usually from 46.1 µM), actives largely listed as cytotoxic; actives 1.5% (n = 130,000); H1299-p53A138V viability at 39C, ATP luminescence, 24 h; AID 902; further: nearly all actives have a fitted effect of over 55% in size
# A number is an active result; n = inactive; u = inconclusive; x = no result given; [ ] = dose if it differs, or a comment. The call rests on the fitted dose curve; in most records, active means well fitted curve in the direction sought with a large enough effect; inconclusive means small, poorly fitted or top-dose-only effect, or another doubt; inactive means no such curve, though single readings can be large; an effect the other way counts as inactive or inconclusive.
SMILES,p53ts 32C kill,Peg3 imprint,p53ts 39C tox
CCOC(=O)N1CCN(C(=O)c2cc(-c3ccc(OCC)cc3)nc3ccccc23)CC1,5µM,n,10µM
O=c1c(-c2ccccc2)coc2cc(O)cc(O)c12,u,n,u
CCOc1ccc(-c2cc(C(=O)N3CCN(C)CC3)c3ccccc3n2)cc1,2.5µM,n,4µM
CCN(C(=O)Cn1nc(Cc2ccncc2)c2ccccc2c1=O)c1cccc(Cl)c1,n,n[10.9 µM],n
CCc1ccc2occ(CC(=O)Nc3c(C(=O)Nc4ccc(C)cc4)oc4ccccc34)c2c1,n,n[10.9 µM],32µM
COc1cccc(N2CC(NC(=O)/C=C\c3ccc4c(c3)OCO4)CC2=O)c1 (centres undefined),n,n[10.9 µM],n
COCCNc1ccc2cc(S(=O)(=O)N3CCCCC3)ccc2n1,n,n[10.9 µM],n
O=C1c2oc3ccccc3c(=O)c2C(c2ccccc2F)N1Cc1ccc2c(c1)OCO2 (centres undefined),n,n[10.9 µM],n
Cc1ccc(C(=O)Nc2cccc(C(=O)O)c2)cc1S(=O)(=O)N1CCCCC1,13µM,n,u
Cc1cccc(NC(=O)c2sc3nc4c(cc3c2N)CCCCCC4)c1C,n,n[10.9 µM],n
COc1ccc(-c2cc(C(=O)Oc3ccc(Br)cc3)c3ccccc3n2)cc1,u,n[10.9 µM],12.6µM
O=C1CC(c2ccc(Cl)cc2)Sc2nc(-c3ccc(F)cc3)nn21 (centres undefined),n,n[10.9 µM],n
Cc1ccc(S(=O)(=O)Nc2cc3c(C(=O)OCc4ccccc4)c(C)oc3c3ccccc23)cc1,n,n[10.9 µM],n
COC(=O)c1c(SCC(=O)Nc2cc(OC)cc(OC)c2)[nH]c2ccc(C)cc2c1=O,n,n[10.9 µM],5.01µM
COc1cccc(-c2nnc(SCC(=O)Nc3cc(C)on3)o2)c1,u,n,u
COc1ccc(C)cc1Nc1cc(C)nc2nc(C)nn12,n,n,n
CCOc1ccc(C(=O)Nc2cc(C)on2)cc1OCC,n,n,n
Cc1ccc(S(=O)(=O)c2c(C)nn(C(C)(C)C)c2OC(=O)C(C)(C)C)cc1,n,n,n
CC(C)CC(=O)Nc1cccc(-c2cn3cccnc3n2)c1,u,n[10.9 µM],u
CC1CCN(CC2CCN(C(=O)Nc3ccc(Br)cc3F)CC2)CC1,n,x,x
Nc1ccc(-c2ccc3ccccc3n2)cc1,u,n,u
Cc1cccc(N(C)C(=O)CCNS(=O)(=O)c2ccc3c(c2)CCN3C(=O)C2CC2)c1,n,n[10.9 µM],n
O=C(OCC(=O)N1CCCCCC1)c1n[nH]c(=O)c2ccccc12,n,n,n
COC(=O)c1scc(-c2ccc(C)cc2)c1S(=O)(=O)Nc1cc(Cl)ccc1C,n,n[10.9 µM],n
CC(=O)OC1CC(OC(C)=O)[C@]2(C)C(CC(OC(C)=O)[C@@]3(C)C4=CC(=O)OC(c5ccoc5)[C@]4(C)CCC32)C1(C)C (some centres undefined),n,n,n
SMILES,p53ts 32C kill,Peg3 imprint,p53ts 39C tox
CC1CCN(c2nc3ccc(C(=O)O)cc3s2)CC1,10µM,x,u
Cc1nc2cc(NC(=O)N3c4ccccc4CC3C)ccc2n1C (centres undefined),6.31µM,n,5.01µM
CC(=O)Oc1c(S(=O)(=O)c2ccc(C)cc2)c(C)nn1-c1ccccc1,n,n,n
O=C(Nc1ccc(N2CCCC2)cc1)c1ccccc1F,u,x,n
Cc1cc2c(cc1S(=O)(=O)N(CCO)Cc1ccccc1)OCC(=O)N2,n,n[10.9 µM],n
Cc1ccc(C(=O)Nc2ccc3c(c2)OCO3)cc1S(=O)(=O)N1CCCC1,n,n,n
CC(=O)c1cc(-c2ccccc2)n(CCC(=O)Nc2nc3c(C)cccc3s2)c1C,n,n[10.9 µM],n
C=CC(=O)OCCOCCOC(=O)C=C,n[1.84 µM],n,32µM
CCN1c2ccccc2NC2N=C(OC)C(c3ccccc3)C21 (centres undefined),u,n,13µM
Fc1ccc(-c2nnc(NC3=NCCCCC3)o2)cc1,4µM,n,4µM
Cc1nc2cc(NC(=O)NCc3ccc4c(c3)OCO4)ccc2o1,n,n,n
Oc1ccc(OCc2ccccc2)cc1,n,n,n
COc1ccc(OC)c(NC(=O)c2sc3nc4c(cc3c2N)CCCCCC4)c1,u,n[10.9 µM],12.6µM
CCCCNC(=O)c1ccc2c(=O)n(-c3ccccc3)c(=O)[nH]c2c1,n,n[10.9 µM],n
CCn1cc(/C=C(\NC(=O)c2ccc(C)cc2)C(=O)NCCCn2ccnc2)c2ccccc21,n,n[10.9 µM],n
CCc1ccc2nc(N3CCN(C(=O)c4ccco4)CC3)sc2c1,n,n[10.9 µM],u
CCc1ccccc1N(CC)C(=O)c1cc2c(s1)-c1ccccc1SC2,n,n[10.9 µM],u
CC1CCN(c2nc3ccc(C(=O)NCc4ccc(Cl)cc4)cc3s2)CC1,n,n[10.9 µM],n
CCOc1ccc(-c2cc(C(=O)NN3CCN(C)CC3)c3cc(Cl)ccc3n2)cc1,x,x,n
COc1ccc(C(CNC(=O)COc2ccccc2C#N)N2CCOCC2)cc1 (centres undefined),n,n,n
O=C1c2ccccc2C(=O)C1c1ccc2ccccc2n1,u,n,2.5µM
CC(C)CC(=O)Nc1ccc(-c2cn3ccsc3n2)cc1,1µM,n,1µM
CCn1c(=O)c2cc(C(=O)NC3CCCCCC3)sc2c2ccccc21,n,n[10.9 µM],n
CC1C(NC(=O)/C(=N/OC(C)(C)C(=O)O)c2csc(N)n2)C(=O)N1S(=O)(=O)O (centres undefined),n,n,n
O=C(N=c1nc2ccccn2s1)c1ccccc1,2µM,n,u
SMILES,p53ts 32C kill,Peg3 imprint,p53ts 39C tox
Cc1ccc2nc(-c3cccc(NC(=O)c4ccc5c(c4)OCCO5)c3)oc2c1,u,n,u
O=C(N/N=C/c1c[nH]c2ccccc12)c1cc(-c2ccc3ccccc3c2)n[nH]1,u,x,15.8µM
CCc1c(O)c2c(c(O)c1C(C)=O)C(=O)c1c(cc(O)c(C(=O)O)c1C(=O)O)C2=O,n[9.22 µM],n[10.9 µM],n[9.22 µM]
O=C1c2[nH]nc(-c3ccccc3O)c2C(c2ccc(Cl)cc2)N1CCc1ccccc1 (centres undefined),20µM,n[10.9 µM],u
CN(C)c1ccc(-c2nc(N3CCNCC3)c3ccccc3n2)cc1,13µM,n,10µM
CCN(CC)C(=O)c1c(-c2ccccc2)c(-c2ccccc2)nn(C)c1=O,n,n[10.9 µM],n
Cc1oc2c(cc(NS(=O)(=O)c3ccc(Br)cc3)c3ccccc32)c1C(=O)OCc1ccccc1,n,n[10.9 µM],20µM
CCCCN(C)CCCNC(=O)C1CCN(c2nc3ccc(CC)cc3s2)CC1,13µM,n[10.9 µM],u
Nc1c(C(=O)Nc2ccc(C(=O)O)cc2)sc2nc3c(cc12)CCCC3,u,n[10.9 µM],u
COC(=O)CNc1c(-c2ccccn2)nc2ccc(Br)cn12,16µM,n,13µM
O=C(Nc1nnc(N2CCCCCC2)s1)Nc1ccccc1C(F)(F)F,n,n[10.9 µM],n
Cc1ccc(C2CCN(C(=O)Nc3ccccc3)C2)cc1 (centres undefined),u,n,u
O=c1c2ccccc2cnn1-c1nc2ccccc2s1,0.794µM,n,1µM
CC1CCN(c2ccc(-c3nc(-c4ccccc4)no3)cc2[N+](=O)[O-])CC1,n,n[10.9 µM],22.4µM
CCCCCCCN(C(=O)CCl)c1ccccc1C,u,x,25µM
COc1ccc(NC(=O)c2cc3c(=O)n(Cc4ccco4)ccc3nc2C)c(OC)c1,n,n[10.9 µM],n
CCN1C(=O)c2ccccc2Sc2ccc(NC(=O)Nc3ccc(C(C)=O)cc3)cc21,n,n[10.9 µM],n
CN(C(=O)Cn1nnc(-c2ccc(S(C)(=O)=O)cc2)n1)c1ccccc1,n,n[10.9 µM],n
CC(C)n1c(SCC(=O)Nc2ccc(F)cc2)nc2c(oc3ccccc32)c1=O,n,n[10.9 µM],u
Cc1c(Cl)cccc1Nc1nn2c(=O)c3ccc(C(=O)NCCc4ccccc4)cc3nc2s1,u,n[10.9 µM],u
CCOc1cc(CNC(=O)Cn2c(-c3cccs3)cc3cc(F)ccc32)ccc1OC,n,x,x
